This is part of a sample that, as a whole, favours compounds with a hit. Of some 83,000 tested, about 20% had one in any assay.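 Testing used 96-well plates and a 48-hour single-concentration exposure. Example: -40 means 40% of the starting cells died.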 A number with no mark means an inactive call. Activity calls are given as the source filed them. The calls were made as follows: active = growth percent below 10; inactive = the rest.

These results are taken from PubChem BioAssay (NCI).

What all share (experiment): NCI-60 one-dose screen, 48 h (100 = growth as untreated, 0 = no growth, -100 = all killed)
Holding throughout (settings): 10 µM unless noted

In assay [1] the test system is SK-MEL-2 melanoma.
The subject of assay [2] is EKVX NSCLC.
Assay [3] deals with SN12C renal.
The test system of assay [4] is UO-31 renal.
The subject of assay [5] is TK-10 renal.
In assay [6] the test system is ACHN renal.
Assay [7] concerns CAKI-1 renal.
In assay [8] the test system is HL-60(TB) leukemia.
In assay [9] the test system is CCRF-CEM leukemia.
The subject of assay [10] is MOLT-4 leukemia.
Assay [11] deals with SR leukemia.
In assay [12] the test system is RPMI-8226 leukemia.
For assay [13], the system named is OVCAR-8 ovarian.
The test system of assay [14] is OVCAR-5 ovarian.
Assay [15] relates to OVCAR-4 ovarian.
In assay [16] the test system is SK-OV-3 ovarian.
The test system of assay [17] is IGROV1 ovarian.
Assay [18] concerns OVCAR-3 ovarian.
Assay [19] deals with HS 578T breast.

For `O=C(CCCCCNC1=CC(=O)c2ccccc2C1=O)NCCC[Te]c1ccccc1`, the growth in [1] is 8.28% (active); in [2], -31.9% (active); in assay [3], -8.47% (active); in assay [4], 16.9%; in assay [5], -14.8% (active); in assay [6] it was -71.2% (active). The growth in assay [7] was -55.8% (active); in assay [8], 28.1%; in assay [9], -15.3% (active); in assay [10] it was 29.7%; in assay [11], 38.3%; in assay [12], 10.5%. Besides, the growth in [13] was 8.94% (active); in assay [14], -37% (active); in [15] it was -44.8% (active); in [16], -39.6% (active); in assay [17] it was -24% (active); in assay [18], -43.8% (active). Moreover, the growth in [19] was -9.34% (active).

In the case of `CS(=O)(=O)CCN1CC2CCCC(C2)C1`, the growth in assay [1] is 105%; in assay [2], 102%; in assay [3], 98.2%; in assay [4], 96.9%; in assay [5], 96.4%; in [6], 97.7%. Moreover, the growth is 97.1% in assay [7]; 81.4% in [8]; 97.2% in assay [9]; 102% in [10]; 93.9% in [11]; 101% in [12]. Also, the growth is 104% in assay [13]; 102% in assay [14]; 102% in assay [15]; 100% in assay [16]; 115% in assay [17]; 110% in assay [18]. For the same compound, the growth in assay [19] was 102%.

With `COc1ccc(NC([Se])=NC23CC4CC(CC(C4)C2)C3)cc1`, the growth in [1] is -8.11% (active); in assay [2], -14.3% (active); in [3], 4.39% (active); in assay [4], -27.3% (active); in [5], -40.9% (active); in assay [6], 0.201% (active). Besides, the growth in [7] was -31% (active); in assay [8] it was -11.8% (active); in assay [9], 5.94% (active); in [10] it was 5.72% (active); in [11], 5.11% (active); in [12], -31.9% (active). The growth is -0.307% (active) in assay [13]; -12.9% (active) in assay [14]; 6.53% (active) in assay [15]; -18.2% (active) in assay [16]; 3.84% (active) in assay [17]; -32.3% (active) in assay [18]. The growth in [19] was -5.52% (active).

Regarding `CC[C@H](C)[C@H](NC(=O)C12CC(NC(C)=O)(C1)C2)C(=O)N(C)[C@H](C[C@@H](OC(C)=O)c1nc(C(=O)N[C@@H](Cc2ccccc2)C[C@H](C)C(=O)OC)cs1)C(C)C`, the growth in assay [1] is 48.8%; in assay [2], 38.3%; in [3], 30.9%; in [4], 59%; in assay [5], 50.4%; in assay [6] it was 43.8%. Further, the growth is 63.5% in assay [7]; -10.1% (active) in assay [8]; 12.2% in [9]; 21.4% in assay [10]; 20.8% in [11]; 6.56% (active) in assay [12]. Moreover, the growth in assay [13] was 17.2%; in [14], 44%; in [15], 43.3%; in assay [16], 27%; in assay [17], 35.4%; in assay [18], -42.3% (active). For the same compound, the growth in assay [19] was 15.8%.

On to `Fc1ccc(N2COOC3(OOC2)C2CC4CC(C2)CC3C4)cc1`, for which the growth in [1] is 88.8%; in assay [2] it was 79.4%; in assay [3] it was 101%; in [4], -74.9% (active); in [5], 93%; in [6], 59.7%. For the same compound, the growth in assay [7] was 26%; in assay [8] it was 74%; in assay [9], 94.2%; in assay [10], 92.8%; in [11], -19.2% (active); in assay [12] it was 95.4%. Besides, the growth is 86.7% in assay [13]; 98.6% in assay [14]; 101% in [15]; 105% in [16]; 16.5% in [17]; 97% in [18]. In addition, the growth in assay [19] is 109%.

Take `CC(=O)O[C@H]1C(=O)[C@@]2(C)[C@H]([C@H](OC(=O)c3ccccc3)[C@]3(O)C[C@H](OC(=O)[C@H](OC(=O)OC[C@@H]4COC(C)(C)O4)[C@@H](NC(=O)c4ccccc4)c4ccccc4)C(C)=C1C3(C)C)[C@]1(OC(C)=O)CO[C@@H]1C[C@@H]2O`: the growth in assay [1] was 24.3%; in assay [2], 29.1%; in assay [3] it was 27%; in [4], 34.1%; in assay [5], 26%; in assay [6] it was 36.2%. Besides, the growth in assay [7] is 27.4%; in [8], 4.01% (active); in assay [9], 17.8%; in [10] it was 14.7%; in assay [11] it was 25.5%; in [12], 5.35% (active). The growth was 16.5% in assay [13]; 6.96% (active) in assay [14]; 64.4% in [15]; 12.9% in [16]; 16.6% in assay [17]; 8.13% (active) in assay [18]. The growth in assay [19] is 2.33% (active).

On to `O=C1C2C(C(=O)[N]1[Hg][c]1cccs1)C1(Cl)C(Cl)=C(Cl)C2(Cl)C1(Cl)Cl` (configuration not stated), for which the growth in assay [1] is 54.6%; in [2], 34.5%; in assay [3], -46.9% (active); in assay [4], -29.8% (active); in [5] it was 49.9%; in assay [6], -35.7% (active). The growth is 1.56% (active) in assay [7]; -12.1% (active) in [8]; -14.1% (active) in assay [9]; 3.08% (active) in assay [10]; 1.72% (active) in [11]; -11.4% (active) in [12]. In addition, the growth in assay [13] is 11.9%; in assay [14] it was 13.7%; in assay [15], 37.3%; in assay [16], 102%; in assay [17], 0.499% (active); in assay [18], -91.1% (active). The growth in assay [19] is 42%.

Take `COP(=S)(N1CC1)N1CC1`: the growth in assay [1] is 103%; in [2] it was 106%; in assay [3], 112%; in assay [4], 84.3%; in assay [5], 110%; in assay [6], 103%. The growth in [7] was 93.6%; in assay [8], 106%; in assay [9], 105%; in [10] it was 101%; in [11], 89.9%; in assay [12], 104%. Besides, the growth was 135% in [13]; 95.9% in [14]; 111% in assay [15]; 110% in assay [16]; 106% in [17]; 113% in [18]. In assay [19], the growth was 121%.
